According to paper PMC7826789 (International Journal of Molecular Sciences, 2021):

What was measured:
Conditions in all cases: Compound Concentration (nM):1000
EPHB2 = test system: EPHB2
EPHB3 = test system: EPHB3
EPHB4 = test system: EPHB4
EPHB6 = test system: EPHB6
ERBB2 = test system: ERBB2
ERBB3 = test system: ERBB3
ERBB4 = test system: ERBB4
ERK1 = test system: T1, ERK1
T1 construct: gene MAPK3

ERK2 = test system: T2, ERK2
T2 construct: gene MAPK1

ERK3 = test system: T3, ERK3
T3 construct: gene MAPK6

ERK4 = test system: T4, ERK4
T4 construct: gene MAPK4

ERK5 = test system: T5, ERK5
T5 construct: gene MAPK7

ERK8 = test system: T6, ERK8
T6 construct: gene MAPK15

ERN1 = test system: ERN1
FAK = test system: T7, FAK
T7 construct: gene PTK2

FER = test system: FER
FES = test system: FES
FGFR1 = test system: FGFR1
FGFR2 = test system: FGFR2
FGFR3(G697C) = test system: FGFR3(G697C)
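Further: KINOMEscan scanMAX binding as percent activity remaining versus control; lower means stronger binding.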

SMILES	Percent Control (EPHB2)	Percent Control (EPHB3)	Percent Control (EPHB4)	Percent Control (EPHB6)	Percent Control (ERBB2)	Percent Control (ERBB3)	Percent Control (ERBB4)	Percent Control (ERK1)	Percent Control (ERK2)	Percent Control (ERK3)	Percent Control (ERK4)	Percent Control (ERK5)	Percent Control (ERK8)	Percent Control (ERN1)	Percent Control (FAK)	Percent Control (FER)	Percent Control (FES)	Percent Control (FGFR1)	Percent Control (FGFR2)	Percent Control (FGFR3(G697C))
NS(=O)(=O)c1ccc(N/N=C2\C(=O)Nc3ccc(C(=O)NCc4ccncc4)cc32)cc1 [GW300657X]	93%	98%	100%	16%	80%	53%	93%	100%	88%	87%	100%	39%	4%	57%	86%	100%	100%	91%	80%	100%
Cl.O=S1CCN(Cc2ccc(-c3ccc4ncnc(Nc5ccc(OCc6ccccc6)c(F)c5)c4c3)o2)CC1 [GW576924A]	100%	100%	100%	100%	0%	58%	22%	100%	100%	100%	100%	100%	100%	100%	100%	100%	100%	100%	100%	100%
NS(=O)(=O)c1ccc(N/N=C2\C(=O)Nc3ccc(C(=O)NCCc4c[nH]cn4)cc32)cc1 [GW300660X]	100%	100%	100%	37%	57%	86%	100%	100%	100%	100%	100%	100%	18%	82%	100%	100%	100%	100%	100%	100%
COc1cccc(-n2ncc3c(N/N=C/c4ccncc4)ncnc32)c1 [GW784752X]	100%	100%	100%	100%	68%	4.9%	83%	100%	100%	41%	58%	100%	17%	72%	100%	100%	100%	87%	100%	92%
Cl.O=C(Nc1ccc(Oc2ccc3[nH]c(NC(=O)c4ccco4)nc3c2)cc1)Nc1cc(C(F)(F)F)ccc1F [GW683134A]	31%	99%	87%	3.2%	79%	77%	100%	100%	100%	90%	100%	100%	34%	89%	100%	92%	100%	64%	36%	69%
COc1cccc(-c2c[nH]c3c(N/N=C/c4ccncc4)ncnc23)c1 [GW814408X]	100%	100%	100%	2.7%	63%	13%	88%	100%	100%	19%	8.3%	100%	2%	100%	100%	100%	100%	100%	100%	100%
COc1cc(C=NNc2ncnc3c2cnn3-c2ccccc2)ccc1O [GW513184X]	93%	100%	100%	3.9%	81%	66%	100%	100%	82%	15%	37%	100%	22%	100%	100%	100%	100%	100%	100%	100%
CCn1c(-c2nonc2N)nc2c(C#CC(C)(C)O)nc(OCCNC)cc21.Cl [GSK949675]	94%	100%	100%	90%	57%	79%	100%	93%	90%	100%	100%	100%	100%	100%	100%	100%	100%	100%	100%	100%
COC(=O)Nc1nc2ccc(Oc3ccc(NC(=O)Nc4cc(C(F)(F)F)ccc4F)cc3)cc2s1.Cl [GW693917A]	34%	81%	59%	9.4%	100%	45%	100%	100%	100%	66%	95%	100%	8.5%	56%	92%	100%	88%	51%	30%	59%
CCS(=O)(=O)c1ccc(OC)c(Nc2ncc(-c3cccc(F)c3)o2)c1 [GW621970X]	100%	100%	99%	1.6%	88%	53%	100%	100%	100%	100%	100%	100%	100%	100%	100%	100%	100%	25%	22%	7.2%
COc1ccc2cc(-c3c(-c4ccncc4)nc(-c4ccc(S(C)(=O)=O)cc4C)n3C)ccc2c1 [SB-633825]	91%	80%	73%	74%	12%	84%	22%	91%	95%	42%	74%	89%	100%	74%	85%	77%	81%	73%	73%	86%
Nc1ncnc2occ(-c3ccc(NC(=O)Nc4cc(C(F)(F)F)ccc4F)cc3)c12 [GW770249X]	11%	31%	36%	0.5%	67%	91%	100%	100%	100%	100%	100%	100%	2.4%	88%	9.7%	87%	100%	32%	31%	78%
NS(=O)(=O)c1ccc(N/N=C2\C(=O)Nc3ccc(Cl)cc32)cc1 [GW280670X]	100%	100%	100%	82%	81%	72%	100%	100%	100%	100%	100%	100%	59%	100%	100%	90%	100%	100%	100%	100%
CC1=C(C(=O)Nc2ccc3[nH]ncc3c2)C(c2ccc3ccccc3c2)CC(=O)N1 (centres unmarked) [GSK270822A]	86%	89%	84%	86%	83%	100%	100%	66%	79%	100%	100%	100%	100%	78%	100%	77%	84%	72%	66%	78%
COc1ccccc1-c1cc(/C=C2\C(=O)Nc3ncc(Br)cc32)cc(Br)c1O [GW442130X]	100%	100%	100%	42%	100%	95%	100%	87%	100%	100%	100%	100%	100%	100%	97%	100%	100%	100%	100%	100%
COc1ccc2c(-c3ccnc(Nc4cccc(OC(F)(F)F)c4)n3)cnn2n1 [GW810372X]	100%	100%	100%	83%	100%	65%	100%	100%	100%	100%	100%	100%	3.6%	100%	100%	100%	100%	91%	100%	75%
COc1cc(C)c(N(C)C(=O)CN(C)C)cc1Nc1nc(Nc2cccc(F)c2C(N)=O)c2cc[nH]c2n1 [GSK2219385]	100%	93%	100%	74%	94%	57%	86%	65%	100%	90%	92%	100%	95%	100%	100%	91%	97%	100%	82%	88%
COc1cc2ncn(-c3cc(O[C@H](C)c4ccccc4Cl)c(C(N)=O)s3)c2cc1OC [GSK237701A]	90%	92%	85%	16%	100%	89%	63%	100%	100%	82%	100%	100%	84%	88%	100%	100%	95%	65%	58%	63%
CN(C)c1cc2c(Nc3ccc4c(cnn4Cc4ccccc4)c3)ncnc2cn1 [GW282974X]	100%	75%	85%	24%	0%		24%	100%	37%		100%	100%	87%	52%	85%	100%	81%	97%	97%	93%
Cc1cc(O)cc(C)c1/C=C/c1cncc(C(N)=O)c1 [GW435821X]	100%	100%	100%	6.6%	61%	43%	100%	100%	100%	100%	100%	100%	100%	82%	100%	98%	100%	92%	100%	100%
